Data reported in the supplement of paper PMC10681739.
Over roughly 2,700 sequences, “arbitrary fluorescence units” has its median near 4,100; the highest 2% begin near 54,000. The entries come from a sample that favours the highest values as a whole.

What follows are sequences tested against T1, ETS1 (UniProt P14921) (assay: ETS1 binding intensity (PBM fluorescence) (arbitrary fluorescence units); higher = stronger binding). Settings: ETS1 concentration 10 nM.
T1 sequence: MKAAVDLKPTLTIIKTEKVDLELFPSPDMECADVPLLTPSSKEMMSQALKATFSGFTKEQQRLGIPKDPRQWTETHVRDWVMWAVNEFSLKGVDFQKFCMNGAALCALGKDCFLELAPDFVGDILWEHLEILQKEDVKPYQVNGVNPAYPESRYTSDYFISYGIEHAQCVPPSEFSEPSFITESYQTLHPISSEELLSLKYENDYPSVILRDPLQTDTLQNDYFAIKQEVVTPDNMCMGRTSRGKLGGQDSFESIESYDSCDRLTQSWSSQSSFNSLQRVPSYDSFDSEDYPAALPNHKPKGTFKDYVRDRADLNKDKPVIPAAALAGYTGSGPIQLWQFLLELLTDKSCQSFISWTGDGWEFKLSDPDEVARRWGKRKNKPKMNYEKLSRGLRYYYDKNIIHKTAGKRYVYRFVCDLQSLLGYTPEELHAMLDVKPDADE
Description: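 gcPBM on wild-type 36-bp genomic probes with two neighbouring ETS1 sites (4-24 bp apart). Recombinant human ETS1 (10 nM) was detected with anti-ETS1 antibody fluorescence. Values are medians over 3 replicate spots. The probes sit in constant array flanks that are not printed.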
Work on CGGGACCGGAAGTGACGCAGAGAAGTTTCCGGGACT yielded an ETS1 binding intensity of 56800.
With AGCACTTCCTGTTTGATCTCTATGATCCATCCTGTT the ETS1 binding intensity was 106000.
Work on TCAGTGGGCGGAAGAGGTGGCCCCGGATGCTGCGGC yielded an ETS1 binding intensity of 1430.
Work on ATTTTCGGTCTTCCGGTCAGCCGGAACCACTCACAC yielded an ETS1 binding intensity of 29800.
In the case of GGAGGAGGCGGAGGAAACCCGGAAAAGGGGCCGCGC, the ETS1 binding intensity is reported as 382.
In the case of CCGGGAGCTCCGGATGCAGACAGGAAGTGGGCAGGG, the ETS1 binding intensity is reported as 9950.
With AGTCACACAGGAAATGGAGCCAGGGGATGTGCTCAA the ETS1 binding intensity was 14800.
With TAGTTGTCCCTTCCTTAAGCACTTCCTGTTTGATCT the ETS1 binding intensity was 11900.
TTACACTACTTCCGCCGCCTCACTTCCGGTGACGCG showed an ETS1 binding intensity of 34100.
GATGACCTGCCATTTCCCCAGGAAAGCTGAGACCCC showed an ETS1 binding intensity of 201.
ACAACTTCCTGTTACACAAGACAGGTATTTCCTCAT was tested, and the ETS1 binding intensity was 59800.
For CCCACTTCCGGCAACAAGATAGAGCACTTCCGTCAA, the ETS1 binding intensity was 77600.
Work on GCGCCGCCTCAGTTCCGCGGCTTCCGGCCACAGAGT yielded an ETS1 binding intensity of 8030.
CAAGCGATTCTTCCGCCTCAACTTCCTGAGTAGCTG showed an ETS1 binding intensity of 5800.
Sequence CGGCGTCAGCGGAACGGGCGGCTTCCGGCCGCGGCG has an ETS1 binding intensity of 8120.
Sequence CGGGCGGAAAGGGAGCTAGAGCATTCTGGGAAATGG has an ETS1 binding intensity of 178.
Sequence TGCGGGGCGGAAGCCGGGGCGTGACTTCCGGCGCCG has an ETS1 binding intensity of 11600.
With CGTCCACTGGAGGCTTCCTTCCGGCGCCCGCGTGCC the ETS1 binding intensity was 3590.
Work on TGCTAAACTTCCCTGGGCCCCATCAGGAAATGTGAA yielded an ETS1 binding intensity of 185.
In the case of TGCGCATTTCCGCTCCTTGCCGGTTTTCCGGACCTC, the ETS1 binding intensity is reported as 36000.
Work on TCCACTCTGCGGAAGCCACGTTCATCCTGCCCTGCC yielded an ETS1 binding intensity of 586.
TGTGATTTTCCATCCTGCCATTTCCTGGCACCCAGA gave an ETS1 binding intensity of 4620.
TGAGGCGGTTTCCTCGGCGCCTTTTCCGGCAGCGGC gave an ETS1 binding intensity of 1360.
GGTGCTCACGGATGCTACGCTTGTTCCTGTCTCCTC was tested, and the ETS1 binding intensity was 370.
Work on GCGCCGGAAGCAGAGACGCGTTTCGGGAGGAAGGTG yielded an ETS1 binding intensity of 3580.
Work on GTCACTTCCGGCGCCCGCCTACACGCACTTCCGTTC yielded an ETS1 binding intensity of 88200.
CGTCACTTCCGGCGCCGCGTGAGGCCTTCCGGTGCC gave an ETS1 binding intensity of 73900.
CTCGCAGGCTTCCCGGCTGCAACTTCCGGCGCATGC gave an ETS1 binding intensity of 14600.
GAGGCGCTTCCTCAGTTGGACTCCACTTCCTCTCCG showed an ETS1 binding intensity of 4590.
For TTCTTGGCCACATCCGTCTCCCGGAACTGCTCCTTC, the ETS1 binding intensity was 8980.
Sequence CAACGGCAGCTTCCTGCGGCGCCGGAAACGCTTCAA has an ETS1 binding intensity of 12100.
Work on GCTTGGCAGTCAGGAAGGACTTCCTGTTTCTGCTTC yielded an ETS1 binding intensity of 14400.
In the case of CGGGAGCAGCGGAAGTCATTAACATCCGCGGTTGTG, the ETS1 binding intensity is reported as 12500.
